Assay outcomes from PubChem.
IL1B secr inh: blocks inflammasome-driven IL-1 beta release; THP-1 LPS/ATP IL-1B secretion, AlphaLISA, 16 h; hits give low values; activity change, % at 57.5 µM; actives 4.7% (n = 360,000); AID 743279; in the data active = activity change below about -50%; inconclusive = mostly about -30% to -49%
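THP-1 cells pretreated 1 hr with compounds (up to 57.5 uM final), then stimulated with LPS (250 ng/mL final) plus ATP (1.25 mM final); secreted IL-1B measured by AlphaLISA after 16 hr, decreased signal indicating inhibition.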
TDP1 cell noCPT: qHTS for Inhibitors of human tyrosyl-DNA phosphodiesterase 1 (TDP1): qHTS in cells in absence of CPT. DT40 Tdp1-/- hTDP1 cells, no CPT, ATP luminescence, 48 h. Potency, µM (titrated, usually from 46.2 µM), actives largely listed as inhibitors. actives 15% (n = 420,000); note: nearly all actives have a fitted effect of over 55% in size
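Chicken DT40 Tdp1-/- cells complemented with human TDP1, screened without camptothecin (DMSO vehicle only), 400 cells/well. Compounds pin-transferred, cells incubated at 37 °C for at least 48 hr. Growth read as ATP-dependent luminescence (CellTiter-Glo, 30 min at RT).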
HT1080 IDH1KD tx: kills HT-1080 cells with IDH1 knockdown; HT-1080 IDH1 knockdown viability, ATP luminescence, 48 h; AID 686971; Potency, µM (highest dose often 46.1 µM), usual class: cytotoxic; actives 2% (n = 360,000)
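% activity derives from luminescence (CellTiter-Glo), normalised to DMSO and no-cell wells. HT-1080-IDH1KD cells, 750/well, had 48 h compound exposure at 37 °C.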
HT1080-NT tox: kills 2HG-producing HT-1080-NT fibrosarcoma cells; actives 1.6% (n = 360,000); HT-1080-NT fibrosarcoma viability, CellTiter-Glo ATP luminescence, 48 h; Potency, µM (series often up to 46.1 µM), most hits filed as cytotoxic;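 note: NT is the 2HG producing partner of a matched IDH1 knockdown line; nearly all actives have a fitted effect of over 55% in size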
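Toxicity toward the 2HG-producing NT line was scored as %Activity, normalised to DMSO and no-cell wells, from CellTiter-Glo luminescence after 48 hours' treatment.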
TDP1 cell CPT: DT40-hTDP1 cell growth loss with CPT | chicken DT40 Tdp1-/-;hTDP1 cells + 20 nM CPT, ATP luminescence, 48 h | actives 12% (n = 420,000) | Potency, µM (highest dose often 46.2 µM), most hits filed as inhibitors; note: nearly all actives have a fitted effect of over 55% in size
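Cell growth measured by CellTiter-Glo luminescence after a minimum 48 h, 37 C compound exposure with 20 nM CPT in Tdp1-knockout DT40 cells stably expressing hTDP1, seeded 400/well; qHTS titration format.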
Large screens that a line does not name were inactive; ! = not active in a repeat. Only some compounds are listed: those with a hit (about 19% of all), similar ones and a draw of the others. Unless noted, calls come from the whole dose curve; as a rule, active = well fitted curve in the direction sought with a large enough effect; inconclusive = small, poorly fitted or top-dose-only effect, or another doubt; inactive = no such curve, though single readings can be large; an effect the other way counts as inactive or inconclusive.

C=CCn1c(SCC(=O)Nc2cc(C)on2)nc2sc(CC)cc2c1=O	TDP1 cell noCPT inconclusive
Cc1ccc(C(=O)N(CN2CCCC2=O)c2ccccc2)cc1C	TDP1 cell noCPT inconclusive, TDP1 cell CPT inconclusive
OC(COc1ccccc1)Cn1c2ccccc2c2ccccc21 (configuration not stated)	TDP1 cell noCPT inconclusive, HT1080 IDH1KD tx inconclusive, HT1080-NT tox inconclusive, TDP1 cell CPT inconclusive
Cc1ccc(NC(=O)c2ccc(-n3nncc3-c3ccccc3)cc2)cc1	TDP1 cell noCPT 15.8µM, TDP1 cell CPT inconclusive (no result: IL1B secr inh, HT1080 IDH1KD tx, HT1080-NT tox)
O=C(CCCN1C(=O)c2cccc3cccc(c23)C1=O)N1CCN(c2ccc(F)cc2)CC1	IL1B secr inh -53.5, TDP1 cell noCPT 16.4µM, TDP1 cell CPT inconclusive
CCOCCC(=O)Nc1ncc(S(=O)(=O)c2ccc([N+](=O)[O-])cc2)s1	none
Cc1ccc(NC(=O)Nc2ccc3nc(N4CCN(C)CC4)cc(C)c3c2)cc1C	TDP1 cell noCPT 4.6µM, TDP1 cell CPT 12µM (no result: IL1B secr inh, HT1080 IDH1KD tx, HT1080-NT tox)
CC(Sc1ccc(Cl)cc1)C(=O)Nc1ccc(S(=O)(=O)N2CCOCC2)cc1 (configuration not stated)	TDP1 cell noCPT inconclusive, TDP1 cell CPT inconclusive
COc1ccc(/C=C/C(=O)C2CC2)cc1COc1cccc(C)c1C	IL1B secr inh -62.3, TDP1 cell noCPT 23.1µM, HT1080 IDH1KD tx inconclusive, HT1080-NT tox inconclusive, TDP1 cell CPT inconclusive
Cc1ccc(C2=CC(c3cccs3)n3nnnc3N2)cc1 (configuration not stated)	TDP1 cell CPT inconclusive
O=C(Nc1ccccc1N1CCCCC1)c1cccc(OC(F)F)c1	TDP1 cell noCPT inconclusive, TDP1 cell CPT inconclusive
O=C(Nc1cccc(F)c1)N1CCN(C(=O)c2ccco2)CC1	none
Cn1c(=O)c2c(nc(NCCc3ccccc3)n2Cc2ccc(F)cc2)n(C)c1=O	TDP1 cell noCPT 5.2µM, TDP1 cell CPT 3.7µM
Cc1cccc(C(=O)Nc2ccccc2C(=O)OCC(=O)Nc2ccc(C#N)cc2)c1	TDP1 cell noCPT inconclusive
O=C(CCOc1ccccc1)Nc1ccnn1C1CCN(Cc2ccc(CO)o2)CC1	none
CCCOc1ccc(-c2nc3c(c(=O)[nH]c(=O)n3Cc3ccccc3)n2CCO)cc1OCC	TDP1 cell noCPT 16µM, TDP1 cell CPT inconclusive
c1ccc(-c2nc3ccccn3c2NC2CCCC2)nc1	TDP1 cell noCPT 16µM, HT1080 IDH1KD tx inconclusive, HT1080-NT tox inconclusive, TDP1 cell CPT inconclusive
Cc1cccc(N2CCN(C(=O)c3ccccc3NC(=O)C3CC=CCC3C(=O)O)CC2)c1 (configuration not stated)	TDP1 cell noCPT 5.8µM, TDP1 cell CPT inconclusive
COc1ccc(N2CCN(C(c3cccc(OC)c3OC)c3nnnn3C3CCCC3)CC2)cc1 (configuration not stated)	IL1B secr inh inconclusive, TDP1 cell noCPT inconclusive, TDP1 cell CPT inconclusive
CCOc1cc(NC(=S)NCC2CCCO2)c(OCC)cc1NC(=O)c1ccccc1F (configuration not stated)	TDP1 cell noCPT 23.1µM, TDP1 cell CPT inconclusive
CN(C)c1ccc(CNC(=O)C2CCN(Cc3cc4ccccc4n3Cc3ccccc3)CC2)cc1	TDP1 cell noCPT 13µM, TDP1 cell CPT 16µM (no result: IL1B secr inh, HT1080 IDH1KD tx, HT1080-NT tox)
CCCCCCCCCCC/C=C\C/C=C\CCCC(=O)O	none (no result: IL1B secr inh, HT1080 IDH1KD tx, HT1080-NT tox)
CCNC(=O)NC1(C(=O)N2CCC(Cc3ccccc3)CC2)CCCCC1	none
Cn1c(NCC(O)c2ccccc2)nc2c1c(=O)n(Cc1ccc(Cl)c(Cl)c1)c(=O)n2C (configuration not stated)	IL1B secr inh -67, TDP1 cell noCPT 21µM, HT1080 IDH1KD tx 18µM, HT1080-NT tox 21µM, TDP1 cell CPT 21µM
CC1(C(=O)Nc2ccc3ccccc3c2)CCC(=O)N1C1CC1 (configuration not stated)	none
COc1ccc(NC(=O)N(C)C[C@H]2Oc3cc(Br)ccc3S(=O)(=O)N([C@H](C)CO)C[C@@H]2C)cc1	TDP1 cell noCPT inconclusive, TDP1 cell CPT inconclusive
COc1cccc(NC(=O)Cn2nnc(-c3ccccc3N)n2)c1	none
COc1cc(/C=C2\SC(c3ccccc3)=NC2=O)cc(Cl)c1O	TDP1 cell noCPT inconclusive, TDP1 cell CPT 21µM
C/C(=N\NC(=O)c1cccc(Br)c1)c1cccc(NC(=O)c2ccc(C)o2)c1	TDP1 cell noCPT inconclusive
Cc1ccccc1Cn1c(=N)n(CC(=O)c2ccc([N+](=O)[O-])cc2)c2ccccc21	TDP1 cell noCPT 5.17µM, TDP1 cell CPT 4.11µM (no result: IL1B secr inh)
Cc1sc2ncn(CC(=O)NCCCC(=O)N3CCC(C)CC3)c(=O)c2c1C	none
CCN1CCC[C@H]1CNC(=O)c1c(OC)ccc(Br)c1OC	TDP1 cell noCPT 29.9µM!, TDP1 cell CPT 33.5µM!
COc1ccc(OC)c2sc(N3CCN(C(=O)c4ccc5ncsc5c4)CC3)nc12	none
O=C(CSc1nnc(CNC(=O)c2ccccc2F)o1)Nc1cccc(C(F)(F)F)c1	none
N#Cc1cnn2ccc(-c3cc(N4CCOCC4)ccc3[N+](=O)[O-])nc12	HT1080-NT tox inconclusive
CCc1nc2c(OCc3ccccc3C)cccn2c1N(C)C(=O)c1ccc(C)cc1	TDP1 cell noCPT 16.4µM, TDP1 cell CPT 18.4µM
C=CCNC(=S)N/N=C/c1ccc(-c2ccc(Cl)cc2Cl)o1	TDP1 cell noCPT 5.8µM, HT1080 IDH1KD tx inconclusive, HT1080-NT tox inconclusive, TDP1 cell CPT 5.17µM
COc1ccc(C(=O)O/N=C(\N)Cc2ccc(Cl)cc2)cc1OC	IL1B secr inh -54.1, TDP1 cell noCPT 20.6µM, HT1080 IDH1KD tx inconclusive, HT1080-NT tox 14.6µM, TDP1 cell CPT 16.4µM
Cc1ccc(C(=O)CC(=O)COc2ccc(Cl)cc2)cc1	TDP1 cell noCPT 14.6µM, HT1080 IDH1KD tx inconclusive, HT1080-NT tox inconclusive, TDP1 cell CPT inconclusive
O=S(=O)(/N=C(\Sc1ccc(Cl)cc1)c1ccccc1)c1ccccc1	IL1B secr inh -113, TDP1 cell noCPT 21µM, TDP1 cell CPT 12µM
CCCCN1C(=O)C(CC(=O)NC2CCCC2)CC(C(=O)N2CCOCC2)=C1C (configuration not stated)	none
COc1cc(Nc2nc(SCC(=O)c3ccc(Br)cc3)nc3ccccc23)cc(OC)c1	TDP1 cell noCPT 2.9µM, TDP1 cell CPT 5.2µM (no result: IL1B secr inh, HT1080 IDH1KD tx, HT1080-NT tox)
CC(=O)Nc1ccc(-c2ccnc3c2CC(C)(C(=O)Nc2cccc(C(F)(F)F)c2)O3)cc1 (configuration not stated)	IL1B secr inh -62.0, TDP1 cell noCPT inconclusive, HT1080 IDH1KD tx inconclusive, HT1080-NT tox inconclusive, TDP1 cell CPT 14.6µM
CCN(CC)c1ccc(/C=C/c2c(C)cnc3ccccc23)cc1	TDP1 cell noCPT 11µM, TDP1 cell CPT inconclusive (no result: IL1B secr inh, HT1080 IDH1KD tx, HT1080-NT tox)
O=C(COc1ccccc1Cl)NCC1(N2CCOCC2)CCCCC1	TDP1 cell noCPT 15µM, TDP1 cell CPT 21µM (no result: IL1B secr inh, HT1080 IDH1KD tx, HT1080-NT tox)
OC[C@@H]1CN(Cc2cccs2)C[C@H](n2cnc3c(N4CCOCC4)ncnc32)O1	none
Cc1c(Cl)cccc1NC(=O)Cn1cc2c(n1)CCCC2	none (no result: IL1B secr inh, HT1080 IDH1KD tx, HT1080-NT tox)
COC(=O)c1sc2nc(CSc3ccc(Br)cc3)[nH]c(=O)c2c1C	TDP1 cell noCPT 21µM, TDP1 cell CPT inconclusive
